The values below come from PubChem BioAssay (Tox21).

The structures appear in SMILES notation. Results filed as inconclusive are left out. Calls of active or inactive are those of the source. Unless noted, the call rests on the fitted dose curve; in most records, active means well fitted curve in the direction sought with a large enough effect in the repeat runs; inconclusive means weak or mixed curves; inactive means no such curve, though single readings can be large; an effect the other way counts as inactive or inconclusive.

Assay [1] in a line: qHTS assay for small molecule agonists of the p53 signaling pathway (AID 651631; calls by dose curve; further: nearly all actives have a fitted effect of over 15% in size; further: potency means the concentration at half of the fitted maximal effect). Summed up: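 Agonist mode screen using a stably integrated beta-lactamase gene under p53 response elements in HCT-116 cells. Compound exposure lasts 16 h at 37 °C; fluorescence intensity is measured following 2 h FRET substrate loading.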
In general terms: Quantitative high-throughput screening tests each substance at several concentrations.

Assay [2] is described as follows: qHTS assay for small molecules that induce genotoxicity in human embryonic kidney cells expressing luciferase-tagged ATAD5 (AID 651632). Further: nearly all actives have a fitted effect of over 15% in size. In outline:
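Increased luciferase signal from ATAD5-tagged reporter cells indicates DNA-damage-driven ATAD5 induction. HEK293T cells are treated for 16 hr at 37C before detection with Amplite.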

The nature of assay [3]: qHTS assay for small molecule agonists of the p53 signaling pathway - cell viability (AID 651633; calls by dose curve; further: nearly all actives have a fitted effect of over 30% in size; further: potency means the concentration at half of the fitted maximal effect). In outline:
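p53RE-bla cells, seeded at 4,000 per well and rested 5 h at 37 C/5% CO2, received compounds in DMSO for 16 h at 37 C. CellTiter-Glo was then added, and luminescence was read after 30 min at room temperature to gauge cytotoxicity.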

Assay [4] is described as follows: qHTS assay for small molecules that induce genotoxicity in human embryonic kidney cells expressing luciferase-tagged ATAD5 - cell viability (AID 651634; calls by dose curve; further: nearly all actives have a fitted effect of over 25% in size; further: potency means the concentration at half of the fitted maximal effect). Summed up: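 Cytotoxicity counterscreen in HEK293T cells bearing an ATAD5-luciferase reporter: live-cell protease activity measured by CellTiter-Fluor fluorescence after 15.5 hr compound exposure.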
A short description of assay [5]: qHTS assay to test for compound auto fluorescence at 590 nm (red) in HepG2 cells (AID 720674). Summed up: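 Rose Bengal sodium served as the red fluorophore standard. HepG2 monolayers (overnight attachment, MEM with 10% FBS) were exposed to test compounds for 1 hr at 37 C and read at Ex 540/Em 590 nm.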
A short description of assay [6]: qHTS assay to test for compound auto fluorescence at 535 nm (green) in HepG2 cells (AID 720675).
Assay [7] in a line: qHTS assay to test for compound auto fluorescence at 460 nm (blue) in HEK293 cells (AID 720678). Summed up:
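Intrinsic compound fluorescence is recorded in live HEK293 cultures after overnight incubation at 37C, 5% CO2, using excitation 405 nm and emission 460 nm. Values are referenced to triamterene.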

A short description of assay [8]: qHTS assay to test for compound auto fluorescence at 590 nm (red) in HEK293 cells (AID 720679). In outline: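 Red autofluorescence, HEK293 cells: 2,000 cells/well; attach 4-5 hr 37C; add 23 nL cpd or DMSO; incubate o/n 37C 5% CO2; read Ex540/Em590; Rose Bengal sodium reference.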
Assay [9] can be described thus: qHTS assay to test for compound auto fluorescence at 535 nm (green) in HEK293 cells (AID 720680).
Assay [10] is described as follows: qHTS assay to test for compound auto fluorescence at 460 nm (blue) in HEK293 cell free culture (AID 720681). Summed up:
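Test compounds were pinned into cell-free culture medium (DMEM with 10% FBS) and fluorescence was read directly at Ex/Em 405/460 nm. Signals were expressed as fluorescence equivalents of triamterene, with DMSO vehicle as control.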

Assay [11] can be described thus: qHTS assay to test for compound auto fluorescence at 535 nm (green) in HEK293 cell free culture (AID 720682). In outline:
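No cells present: wells hold DMEM supplemented with 10% FBS, into which compound or vehicle is pinned. Green emission is then recorded (485 nm excitation, 535 nm emission) and scaled to fluorescein.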

A short description of assay [12]: qHTS assay to test for compound auto fluorescence at 590 nm (red) in HEK293 cell free culture (AID 720683). Summed up: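 Tox21 10K library compounds were pinned into cell-free DMEM with 10% FBS and fluorescence was read at excitation 540 nm. Activity is expressed as Rose Bengal sodium equivalency.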
The nature of assay [13]: qHTS assay to test for compound auto fluorescence at 590 nm (red) in HepG2 cell free culture (AID 720684). Summed up: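 Red fluorescence (540 nm excitation, 590 nm emission) was measured after compound transfer into cell-free MEM supplemented with 10% FBS. Values are equivalencies against Rose Bengal sodium.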
Assay [14] in a line: qHTS assay to test for compound auto fluorescence at 460 nm (blue) in HepG2 cell free culture (AID 720685). In outline:
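Compound (23 nL) or DMSO pinned into cell-free MEM with 10% FBS; blue fluorescence read at 405/460 nm excitation/emission, expressed as auto-fluorescence equivalency to triamterene.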

Assay [15] in a line: qHTS assay to test for compound auto fluorescence at 535 nm (green) in HepG2 cell free culture (AID 720686).
The nature of assay [16]: qHTS assay to test for compound auto fluorescence at 460 nm (blue) in HepG2 cells (AID 720687). In outline:
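Cells (2,000/well in MEM with 10% FBS) attached overnight at 37 C, then were exposed to compound or DMSO for 1 hr at 37 C, 5% CO2. Fluorescence read at Ex/Em 405/460 nm, expressed as triamterene-equivalent signal.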

The target of assay [17] is Glucocorticoid receptor (Homo sapiens) (UniProt P04150). Put plainly: qHTS assay to identify small molecule agonists of the glucocorticoid receptor (GR) signaling pathway (AID 720691; active means well fitted activation curve with a large enough effect in the signal ratio in the repeat runs, not every such curve was filed as active; the % refers to the signal ratio). The following applies: GR-bla HeLa, beta-lactamase reporter ratio, 18 h; activation: at 62.4 µM (top of the series). In outline:
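Agonist mode in a HeLa line carrying a GRE-controlled beta-lactamase reporter. Compounds act for 18 h at 37 C before a 2 h room-temperature FRET substrate step and fluorescence reading.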

A short description of assay [18]: qHTS assay for small molecule disruptors of the mitochondrial membrane potential - cell viability (AID 720634; calls by dose curve;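 further: human HepG2 liver cancer cells; nearly all actives have a fitted effect of over 20% in size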). In outline:
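After overnight attachment at 37 C, HepG2 cells received compound or DMSO vehicle for 1 hr. Viability is then taken from ATP-driven luminescence following a 30 min room-temperature CellTiter-Glo step.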

Assay [19] can be described thus: qHTS assay for small molecule disruptors of the mitochondrial membrane potential (AID 720635). Further: potency means the concentration at half of the fitted maximal effect. Summed up: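 HepG2 cells (2,000/well) attached overnight at 37C, then took compound for 1 hr at 37C, 5% CO2. Mito-MPS dye was added for 30 min; fluorescence was read at 490/535 nm (monomers) and 540/590 nm (aggregates).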
In assay [20] the target is Glucocorticoid receptor (Homo sapiens) (UniProt P04150). The assay can be described thus: qHTS assay to identify small molecule antagonists of the glucocorticoid receptor (GR) signaling pathway (AID 720692; active means well fitted inhibition curve with a large enough effect in the signal ratio in the repeat runs, not every such curve was filed as active; the % refers to the signal ratio; further: potency means the concentration at half of the fitted maximal effect). In outline: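 Cells plated, rested 4 h at 37 C/5% CO2; compounds in DMSO pin-transferred; dexamethasone added to 5 nM final; 18 h at 37 C; B/G FRET substrate added, 2 h room temperature; fluorescence measured.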
Chain of Glucocorticoid receptor (Homo sapiens) (P04150 whole entry, looked up): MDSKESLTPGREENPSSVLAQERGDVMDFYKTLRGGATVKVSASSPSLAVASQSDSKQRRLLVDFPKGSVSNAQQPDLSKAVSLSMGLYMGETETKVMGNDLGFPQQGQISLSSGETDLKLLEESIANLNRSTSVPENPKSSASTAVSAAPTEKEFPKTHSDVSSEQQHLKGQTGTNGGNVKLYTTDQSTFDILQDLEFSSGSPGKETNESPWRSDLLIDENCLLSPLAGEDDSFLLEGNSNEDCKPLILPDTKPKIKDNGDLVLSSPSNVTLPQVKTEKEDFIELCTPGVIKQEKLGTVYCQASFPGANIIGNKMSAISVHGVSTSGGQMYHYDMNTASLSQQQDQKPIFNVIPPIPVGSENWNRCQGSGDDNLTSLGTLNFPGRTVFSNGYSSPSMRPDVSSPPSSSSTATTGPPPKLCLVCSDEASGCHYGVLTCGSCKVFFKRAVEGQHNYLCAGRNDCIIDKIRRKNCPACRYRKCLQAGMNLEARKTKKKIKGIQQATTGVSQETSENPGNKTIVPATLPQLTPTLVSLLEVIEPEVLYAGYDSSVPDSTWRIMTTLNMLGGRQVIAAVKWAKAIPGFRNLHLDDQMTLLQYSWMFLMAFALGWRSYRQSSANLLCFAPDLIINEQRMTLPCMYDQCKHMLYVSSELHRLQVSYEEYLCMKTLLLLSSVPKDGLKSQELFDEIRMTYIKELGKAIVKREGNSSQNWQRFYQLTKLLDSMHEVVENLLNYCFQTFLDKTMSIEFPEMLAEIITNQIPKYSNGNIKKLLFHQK

Regarding `N[C@@H](CSSC[C@H](N)C(=O)O)C(=O)O`, the Potency entry in assay [1], in assay [2], in assay [3], in assay [4], in assay [5] and in assay [6] was “inactive” each time. For the same compound, the Potency result in assay [7], in assay [8], in assay [9], in assay [10], in assay [11] and in assay [12] was “inactive” in each case. In addition, the Potency result in assay [13], in [14], in assay [15], in assay [16] and in [17] was “inactive” each time.

`CCNc1nc(NC(C)CC)nc(OC)n1` (centres undefined): the Potency result in assay [1], in assay [2], in [3], in assay [4], in assay [18] and in [19] was “inactive” in each case. In addition, the Potency result in [5], in assay [6], in assay [7], in [8], in [9] and in assay [10] was “inactive” each time. For the same compound, the Potency entry in assay [11], in [12], in assay [13], in assay [14], in assay [15] and in assay [16] was “inactive” in each case. For the same compound, the Potency result in [17] and in [20] was “inactive” throughout.

Take `CC(C)=C1CC[C@@H](C)CC1=O`: the Potency entry in assay [1], in assay [2], in assay [3], in [4], in assay [18] and in [19] was “inactive” each time. Further, the Potency result in assay [5], in assay [6], in assay [7], in assay [8], in assay [9] and in assay [10] was “inactive” throughout. Further, the Potency result in [11], in assay [12], in assay [13], in assay [14], in assay [15] and in assay [16] was “inactive” throughout.

Regarding `CCCCCCCCCCCC(=O)N(CC)CC`, the Potency entry in [1], in assay [2], in assay [3], in [4], in assay [19] and in assay [5] was “inactive” each time. Further, the Potency entry in [6], in assay [7], in [8], in assay [9], in assay [10] and in assay [11] was “inactive” each time. Also, the Potency entry in [12], in assay [13], in assay [14], in [15] and in [16] was “inactive” throughout.

As to `O=C(Nc1ccc(Cl)cc1)Nc1ccc(Cl)c(C(F)(F)F)c1`, the Potency is 16.8 µM (active) in assay [1], 26.6 µM (active) in assay [3], 13.3 µM (active) in assay [4] and 0.596 µM (active) in [19]. In addition, the Potency entry in assay [2], in assay [5], in [6], in assay [7], in [8] and in assay [9] was “inactive” each time. Further, the Potency result in [10], in assay [11], in assay [12], in [13], in [14] and in assay [15] was “inactive” throughout. Further, the Potency entry in assay [16] was “inactive”.

Turning to `CC(=O)Oc1ccc(C2(c3ccc(OC(C)=O)cc3)Oc3ccccc3NC2=O)cc1`, the Potency in [1] was 2.37 µM (active); in [19], 23.7 µM (active); in assay [20], 19 µM (active). Besides, the Potency result in assay [2], in [3], in assay [4], in assay [18], in assay [5] and in assay [6] was “inactive” throughout. In addition, the Potency result in assay [7], in assay [8], in [9], in [10], in [11] and in [12] was “inactive” in each case. For the same compound, the Potency result in assay [13], in assay [14], in [15] and in assay [16] was “inactive” throughout.

On to `COc1cc(C=C2CCC/C(=C\c3ccc(O)c(OC)c3)C2=O)ccc1O`, for which the Potency in assay [1] is 11.9 µM (active); in assay [3] it was 16.8 µM (active); in assay [4], 23.7 µM (active); in [19], 4.95 µM (active). The Potency entry in [2], in assay [5], in [6], in [7], in [9] and in assay [10] was “inactive” each time. The Potency entry in [11], in assay [12], in assay [13], in assay [14], in assay [15] and in assay [16] was “inactive” in each case.
